Compounds without any hit were thinned out: in the full panel of roughly 83,000, 20% have a hit.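 For each line, cells grew in 96-well plates with the test compound present at a single concentration for 48 hours.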 Unmarked numbers belong to inactive results. Calls of active or inactive are those of the source. How the source made its calls: active means growth percent below 10; inactive means the rest.

Our source for the growth values is PubChem BioAssay (NCI).

Among the test systems are DU-145 prostate; K-562 leukemia; MALME-3M melanoma; MDA-MB-231 breast; RXF 393 renal; SF-268 CNS; SF-295 CNS; SF-539 CNS; UACC-257 melanoma; M14 melanoma; HCT-15 colon; HT29 colon; SNB-75 CNS; SNB-19 CNS; U251 CNS; PC-3 prostate; SK-MEL-5 melanoma; UACC-62 melanoma; LOX IMVI melanoma; SK-MEL-28 melanoma.
What all share (experiment): NCI-60 one-dose screen, 48 h (100 = growth as untreated, 0 = no growth, -100 = all killed)
Common to all, as to details: 10 µM unless noted

In the case of `C/C(=N\O)c1ccc(Cl)cc1`, the growth is 121% with DU-145 prostate; 100% in the experiment with K-562 leukemia; 137% in the experiment on MALME-3M melanoma; 116% in the experiment on MDA-MB-231 breast; 141% in the experiment with RXF 393 renal; 127% in the experiment on SF-268 CNS. Moreover, the growth in the experiment with SF-295 CNS was 118%; in the experiment on SF-539 CNS, 114%; in the experiment with UACC-257 melanoma it was 89.5%; in the experiment with M14 melanoma, 114%; with HCT-15 colon, 112%; in the experiment on HT29 colon, 108%. Also, the growth is 89.6% in the experiment on SNB-75 CNS; 104% in the experiment with SNB-19 CNS; 103% with U251 CNS; 86.3% in the experiment on PC-3 prostate; 108% in the experiment with SK-MEL-5 melanoma; 95% in the experiment with UACC-62 melanoma. Also, the growth with LOX IMVI melanoma is 105%; in the experiment with SK-MEL-28 melanoma it was 122%.
As for `NC(=O)c1cccc(-n2ccc3cc(NC(=O)c4ccc(N5CCOCC5)c(C(F)(F)F)c4)ccc32)n1`, the growth with DU-145 prostate is 60.8%; in the experiment with K-562 leukemia, 36.6%; with MALME-3M melanoma, 65.4%; with MDA-MB-231 breast it was 49.6%; in the experiment on RXF 393 renal, -21.1% (active); with SF-268 CNS, 66.8%. The growth with SF-295 CNS is -52.1% (active); in the experiment on SF-539 CNS it was -15.4% (active); with UACC-257 melanoma, 74.6%; in the experiment with M14 melanoma it was 66.5%; in the experiment with HCT-15 colon, 33.8%; in the experiment with HT29 colon, 14.3%. Further, the growth is 52.8% with SNB-75 CNS; 70.7% with SNB-19 CNS; 44.1% in the experiment on U251 CNS; 34.5% with PC-3 prostate; 49.7% in the experiment with SK-MEL-5 melanoma; 50.9% in the experiment on UACC-62 melanoma. In addition, the growth with LOX IMVI melanoma is 64.4%; in the experiment with SK-MEL-28 melanoma it was 64.7%.
For the compound `COc1ccc(C(=O)/C=C/c2c(C(F)(F)F)nc3ccccn23)cc1OC`, the growth in the experiment on DU-145 prostate was 4.16% (active); with K-562 leukemia, 11.4%; in the experiment with MALME-3M melanoma, 41.5%; with MDA-MB-231 breast, 26.2%; in the experiment on RXF 393 renal, 14.8%; in the experiment on SF-268 CNS, 5.35% (active). For the same compound, the growth in the experiment on SF-295 CNS is 0.39% (active); with SF-539 CNS it was -13.3% (active); in the experiment on UACC-257 melanoma, 30.5%; with M14 melanoma it was 14.8%; with HCT-15 colon, -13.6% (active); with HT29 colon, 6.89% (active). Moreover, the growth was -19.9% (active) in the experiment with SNB-75 CNS; 16.5% with SNB-19 CNS; 7.17% (active) with U251 CNS; 30.6% with PC-3 prostate; 4.43% (active) with SK-MEL-5 melanoma; 5.04% (active) in the experiment with UACC-62 melanoma. The growth was -53.1% (active) in the experiment with LOX IMVI melanoma and 28.2% with SK-MEL-28 melanoma.
With `CCN1C(=O)N(CC)C2C1NN=c1s/c(=C\c3ccccc3F)c(=O)n12` (stereo not given), the growth is 2.54% (active) in the experiment on DU-145 prostate; 8.14% (active) in the experiment with K-562 leukemia; 52.6% in the experiment with MALME-3M melanoma; 15.2% with MDA-MB-231 breast; 52% in the experiment with RXF 393 renal; 44.6% in the experiment with SF-268 CNS. The growth with SF-295 CNS was 12.4%; in the experiment on SF-539 CNS, -18.1% (active); in the experiment with UACC-257 melanoma, 53.1%; in the experiment on M14 melanoma, 2.5% (active); in the experiment on HCT-15 colon, 8.45% (active); in the experiment on HT29 colon, 1.76% (active). Further, the growth in the experiment on SNB-75 CNS was 10.8%; with SNB-19 CNS, 31%; in the experiment with U251 CNS, 1.71% (active); in the experiment with PC-3 prostate, 25.1%; with SK-MEL-5 melanoma, -21.1% (active); in the experiment on UACC-62 melanoma, 34.4%. The values for the growth in the experiment on LOX IMVI melanoma and with SK-MEL-28 melanoma were 15.8% and 61.2%, respectively.
In the case of `CCC(C)N(CCNc1cc(OC)cc2cccnc12)CC(C)C` (stereo not given), the growth was 112% in the experiment with DU-145 prostate; 83.1% with K-562 leukemia; 119% in the experiment with MALME-3M melanoma; 87.8% in the experiment on MDA-MB-231 breast; 122% with RXF 393 renal; 96.4% in the experiment with SF-268 CNS. Besides, the growth with SF-295 CNS is 110%; with SF-539 CNS it was 115%; with UACC-257 melanoma, 99.8%; with M14 melanoma it was 110%; with HCT-15 colon, 71.7%; in the experiment with HT29 colon, 73.7%. Moreover, the growth in the experiment on SNB-75 CNS was 109%; in the experiment with SNB-19 CNS, 94.3%; in the experiment with U251 CNS, 99.4%; with PC-3 prostate it was 83.5%; with SK-MEL-5 melanoma it was 103%; in the experiment with UACC-62 melanoma, 88.9%. The growth was 76.9% in the experiment on LOX IMVI melanoma and 109% with SK-MEL-28 melanoma.
For the compound `COC12C=C/C(=C(/C(=O)OCc3ccncn3)C(=O)CCCCCCCCC3(OC)C=C/C(=C(/C(=O)OCc4ccncn4)C(=O)CCCCCCCC1)O3)O2`, the growth in the experiment on DU-145 prostate was -41.8% (active); in the experiment on K-562 leukemia, -5.58% (active); in the experiment on MALME-3M melanoma it was -54.3% (active); with MDA-MB-231 breast it was 10.6%; with RXF 393 renal, -77.3% (active); with SF-268 CNS, -3.7% (active). Besides, the growth was -15.9% (active) with SF-295 CNS; -18.2% (active) in the experiment on SF-539 CNS; 4.41% (active) in the experiment on UACC-257 melanoma; -22.1% (active) in the experiment on M14 melanoma; -28.5% (active) in the experiment with HCT-15 colon; 12.5% with HT29 colon. Besides, the growth was 48.7% in the experiment with SNB-75 CNS; 7.75% (active) in the experiment with SNB-19 CNS; 0.453% (active) in the experiment on U251 CNS; -36.7% (active) with PC-3 prostate; -88.1% (active) in the experiment with SK-MEL-5 melanoma; -47.4% (active) in the experiment on UACC-62 melanoma. Further, the growth with LOX IMVI melanoma was -54.8% (active); in the experiment on SK-MEL-28 melanoma, -19.2% (active).
Consider `O=C1NC(=C(Cl)Cl)/C(=N\S(=O)(=O)NCc2ccccc2)N1`, for which the growth in the experiment on DU-145 prostate is 105%; in the experiment with K-562 leukemia, 81.4%; in the experiment on MALME-3M melanoma, 104%; in the experiment with MDA-MB-231 breast, 115%; in the experiment with RXF 393 renal, 113%; in the experiment on SF-268 CNS, 102%. The growth was 114% in the experiment on SF-295 CNS; 93.7% with SF-539 CNS; 85.6% in the experiment on UACC-257 melanoma; 94.3% in the experiment with M14 melanoma; 105% in the experiment with HCT-15 colon; 108% in the experiment with HT29 colon. Also, the growth was 84.6% in the experiment with SNB-75 CNS; 91.2% in the experiment on SNB-19 CNS; 91% with U251 CNS; 95.6% in the experiment with PC-3 prostate; 96.6% with SK-MEL-5 melanoma; 85.5% with UACC-62 melanoma. The growth is 93.8% in the experiment with LOX IMVI melanoma and 103% in the experiment with SK-MEL-28 melanoma.
